Results: PubChem BioAssay (NCATS)
Records with an inconclusive call do not appear. Active and inactive are the calls of the source. Calls follow the shape of the dose curve; as a rule, active = well fitted inhibition curve with a large enough effect; inconclusive = small, poorly fitted or top-dose-only effect; inactive = flat fitted curve, though single readings scatter.

Legend:
Experiment in all cases: qHTS profiling for inhibitors of Plasmodium falciparum proliferation (AID 504749); also: nearly all actives have a fitted effect of over 60% in size
Conditions in all cases: P. falciparum in erythrocytes, SYBR Green DNA, 72 h; series mostly up to 28.7 µM
CP256 = tested on: CP256
In short: (§1)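 Each compound contacts P. falciparum-infected red blood cells for 72 h at 37 C; lysis buffer (Tris, EDTA, saponin, Triton X, SYBR Green I) is added and fluorescence measured next morning; values normalized to controls.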

CP260 = tested on: CP260
In short: as §1

CP262 = tested on: CP262
In short: as §1

CP265 = tested on: CP265
In short: as §1

CP266 = tested on: CP266
In short: as §1

CP268 = tested on: CP268
In short: as §1

CP269 = tested on: CP269
In short: as §1

CP286 = tested on: CP286
In short: as §1

CP291 = tested on: CP291
In short: as §1

CP297 = tested on: CP297
In short: as §1

CP305 = tested on: CP305
In short: as §1

CP315 = tested on: CP315
In short: as §1

CP325 = tested on: CP325
In short: as §1

CP329 = tested on: CP329
In short: as §1

DFO2036 = tested on: DFO2036
In short: as §1

DIV14 = tested on: DIV14
In short: as §1

DIV17 = tested on: DIV17
In short: as §1

DIV30 = tested on: DIV30
In short: as §1

FAB9 = tested on: FAB9
In short: as §1

GB4 = tested on: GB4
In short: as §1

HB3 = tested on: HB3
In short: as §1

ICS = tested on: ICS
In short: as §1

JCK = tested on: JCK
In short: as §1

N140 = tested on: N140
In short: as §1

P93_24 = tested on: P93_24
In short: as §1

P94_40 = tested on: P94_40
In short: as §1

PAD = tested on: PAD
In short: as §1

PC15 = tested on: PC15
In short: as §1

PC26 = tested on: PC26
In short: as §1

PC49 = tested on: PC49
In short: as §1

SC27B = tested on: SC27B
In short: as §1

TAB109 = tested on: TAB109
In short: as §1

TAB165 = tested on: TAB165
In short: as §1

W2 = tested on: W2
In short: as §1

Measured: Potency

C[N+]1(C)C2CC[C@H]1CC(OC(=O)[C@@H](CO)c1ccccc1)C2 (some centres undefined)
inactive: all assays above
